The whole screen tested about 2,400 compounds, of which about 220 (9.2%) were called active. This is one part of a sample in which actives are shown more often than they occur. Values without a mark were called inactive.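 Rule for the calls: active = signal change above the mean of dofetilide-free buffer controls plus 3 SD, so a positive margin; inactive = the rest.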
Experiment: thallium signal changes without hERG – cell-based, CHO-K1 parental line, FluxOR thallium flux, counter-screen for hERG block protection project, confirmation (AID 1839);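 note: compounds applied alone with no dofetilide to cells lacking hERG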
Conditions: CHO-K1 parental cells, FluxOR thallium flux fluorescence; at 10 µM

Compound | signal change vs control minus 3*SD hit threshold (margin above threshold, higher = more increase)
O=C(CNC(=S)NC(=O)c1ccc(Br)o1)c1ccccc1 | -26.3%
O=S(=O)(Nc1ccc(Cc2ccncc2)cc1)c1ccc(Cl)c(Cl)c1 | -33.7%
Nc1nonc1-n1nnc(C(=O)N/N=C/c2ccccn2)c1-c1ccccc1 | -22.7%
C=CCN(CC=C)C(=S)NC(=O)/C=C/c1ccc(OC)cc1 | -19.8%
CC1(C)CC2CC(C)(CN2C(=S)NC(=O)c2ccccc2Cl)C1 (stereo not given) | -14.7%
CCOC(=O)c1c(NS(C)(=O)=O)sc2c1CCC(C)C2 (stereo not given) | -5.6%
COc1cccc(CCNS(=O)(=O)CCNC(=O)c2cccc(OC)c2)c1 | -25.6%
CCOC(=O)c1c(NS(=O)(=O)c2ccc(Br)cc2)sc2c1CCC2 | 32.6% (active)
COc1ccc(S(=O)(=O)Nc2ccc(Cl)cn2)c(C)c1C | -32.2%
CCOc1ccc(C(=O)N(CN2CCCC2=O)c2ccc(C)cc2)cc1 | 7.5% (active)
CCOc1ccc2nc(/N=C/c3c(C)[nH]n(-c4ccccc4)c3=O)sc2c1 | 53.3% (active)
COc1ccc2nc(/N=C/c3c(C)[nH]n(-c4ccc(C)cc4C)c3=O)sc2c1 | 22.3% (active)
O=C(NC(=S)NCCc1ccc(Cl)cc1)c1ccco1 | -21.7%
CC(=O)c1c(N)[nH]c(-c2ccccc2)nc1=S | -6.7%
O=C(CSc1nc2cc(Cl)ccc2s1)c1cc2ccccc2o1 | -23%
S=c1nc(-c2ccc(Br)cc2)[nH]c2ccccc12 | 53.6% (active)
O=c1c2cc(Br)ccc2nc(-c2ccc([N+](=O)[O-])cc2)n1O | 6.7% (active)
Cc1[nH]n(-c2cccc3ccccc23)c(=O)c1/C=N/c1sc2c(c1C#N)CCC2 | -19.1%
N#Cc1c(-c2ccco2)c2c([nH]c1=S)CCCC2 | -29.5%
Cc1c(OC(C)C(=O)NCCN2CCOCC2)ccc2c3c(c(=O)oc12)CCC3 (stereo not given) | -28.3%
O=C(/C=C/c1ccccc1)CC(=O)c1ccccc1O | -29.3%
CCOC(=O)c1sc2ncnc(NCc3ccco3)c2c1C | 1.7% (active)
O=C(CSc1nc(N2CCCCC2)nc(N2CCCCC2)n1)c1ccccc1 | -13.7%
Cc1ccc(/C(O)=C2\C(=O)C(=O)N(Cc3cccnc3)C2c2ccccc2[N+](=O)[O-])cc1 (stereo not given) | -21.1%
COc1ccc(C(CC(=O)O)NC(=O)C(c2ccccc2)c2ccccc2)cc1 (stereo not given) | -32.8%

Compound | signal change vs control minus 3*SD hit threshold (margin above threshold, higher = more increase)
CCC(C)(C)C1CCc2c(sc(NC(=O)c3ccccc3C(=O)O)c2C#N)C1 (stereo not given) | -7%
COc1ccccc1C(=O)NCc1ccc2c(c1)OCO2 | -31%
Cc1ccc(C(=O)NNC(=S)NC(=O)c2ccc(Cl)cc2)cc1 | -46.2%
CC(C)CSC1=NSC2=NC(=O)/C(=C\c3ccccc3)C(=N)N12 | -21.5%
COc1cc(/C=C2/SC(=S)N(CC(=O)O)C2=O)ccc1OCC(=O)Nc1ccc(C)c(C)c1 | -34.3%
O=C(O)CCCN1C(=O)C2C3c4ccccc4C(c4ccccc43)[C@@H]2C1=O (stereo not given in full) | -37.1%
COc1cccc2sc(Nc3nnc(-c4ccc(F)cc4)o3)nc12 | 13.1% (active)
CCc1ccc(C(C)NC(=O)C2CCCC2)cc1 (stereo not given) | -18.1%
COc1ccccc1C(=O)NNC(=O)C(=O)Nc1ccc(C)c(Cl)c1 | 55.4% (active)
COC(=O)C(C)Sc1nnc(Cc2cc(=O)[nH]c(=O)[nH]2)n1-c1cccc(OC)c1 (stereo not given) | -26%
CCOC(=O)NC(=O)/C(C#N)=N\Nc1ccc(Cl)cc1 | -36.7%
COc1ccc(CCNS(=O)(=O)c2csc(C(N)=O)c2)cc1OC | -34.6%
Cc1cccc(C(=O)NNC(=S)NC(=O)c2ccccc2)c1 | -45%
S=c1nc(-c2ccccc2)[nH]c2ccc(Br)cc12 | 52.8% (active)
Cc1[nH]n(-c2ccc(F)cc2)c(=O)c1/C=N/c1sc2c(c1C#N)CCCC2 | -1.9%
O=c1cc(-c2ccccc2)cc(-c2ccccc2)n1O | -22.5%
CC(=O)c1n[nH]nc1NC(=O)c1ccccc1 | -17.2%
COc1ccc(OC)c(NC(=O)COC(=O)c2ccc(-n3cnnn3)cc2)c1 | -34.5%
Cn1c(=O)c(-c2cc(=O)[nH][nH]2)c(O)c2ccccc21 | -23.6%
CCOC(=O)c1sc(NC(=S)NC(=O)c2ccc(OC)cc2)nc1C | -23.3%
Cc1ccc(C)c2sc(NC(=O)c3nc4ccccc4s3)nc12 | -20.2%
CCCCOC(=O)Cn1c2ccc(OC)cc2c2nc3ccccc3nc21 | -28.3%
COC(=O)c1sccc1NC(=S)NCc1ccc(Cl)cc1 | -22.4%
O=C(Cn1cncn1)c1ccccc1Br | -37.9%
O=c1c2cc(Cl)ccc2nc(-c2ccccc2)n1O | -7.8%
